Assay outcomes deposited in PubChem BioAssay by National Center for Advancing Translational Sciences (NCATS).
Only some compounds are listed: those with a hit (about 17% of all), similar ones and a draw of the others.
DT40 TDP1 no CPT = qHTS for Inhibitors of human tyrosyl-DNA phosphodiesterase 1 (TDP1): qHTS in cells in absence of CPT; DT40 Tdp1-/- hTDP1 cells, no CPT, ATP luminescence, 48 h; Potency, µM (highest dose often 46.2 µM), for inactives: top-dose activity change, negative = growth inhibition, usual class: inhibitors; 15% of 420,000 active; AID 686978, 2013; also: % is scaled to controls: 0 for no effect and ±100 for the full control effect; nearly all actives have a fitted effect of over 55% in size
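DT40 Tdp1-/-;hTDP1 cells, no CPT (DMSO vehicle only), 400 cells/well; compounds pin-transferred; ≥48 hr, 37 °C; CellTiter-Glo 30 min RT dark, luminescence read.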
TGFb inhibitor = TGF-b pathway inhibition; 1.2% of 410,000 active; HepG2 CAGA-GFP TGF-b/SMAD3 reporter, GFP fluorescence, 18 h; TGF-beta stimulated, 500 pg/mL final; Potency, µM (titrated, usually from 46.1 µM), for inactives: top-dose activity, negative = inhibition, hits mostly inhibitors; also: % is scaled to controls: 0 for no effect and ±100 for the full control effect; nearly all actives have a fitted effect of over 65% in size
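Using HEPG2 CAGA-GFP reporter cells at 1000 cells/well, we pinned test compounds, stimulated with recombinant TGF-beta (500 pg/mL final) and measured total well GFP after 18 h.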
TDP1 cell CPT = DT40-hTDP1 cell growth loss with CPT; 12% of 420,000 active; chicken DT40 Tdp1-/-;hTDP1 cells + 20 nM CPT, ATP luminescence, 48 h; Potency, µM (series often up to 46.2 µM), for the others: at the highest dose activity change, negative = growth inhibition, usual class: inhibitors; AID 686979; also: % is scaled to controls: 0 for no effect and ±100 for the full control effect; nearly all actives have a fitted effect of over 55% in size
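Chicken DT40 Tdp1-/- cells stably complemented with human TDP1 were seeded at 400 cells/well in medium containing 20 nM camptothecin, exposed to pin-transferred compounds, and grown at 37 °C for at least 48 hr. Viability was read as ATP luminescence.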
ATXN viability = reduces viability in counter-screen for ATXN expression inhibitors; 0.49% of 400,000 active; S2 cells (HEK-293 line with an ATXN2-luciferase reporter) viability, CellTiter-Fluor protease fluorescence, 24 h; AID 651635; Potency, µM (series often up to 56.7 µM), usual class: cytotoxic; also: nearly all actives have a fitted effect of over 40% in size
ATXN2 expr inh = ATXN2 expression inhibition; Potency, µM (series often up to 57 µM), without a hit: at the top dose activity change, negative = inhibition, hits mostly inhibitors; 0.72% of 360,000 active; AID 1745845; HEK-293 ATXN2-luciferase reporter, luminescence, 24 h; also: % is scaled to controls: 0 for no effect and ±100 for the full control effect; nearly all actives have a fitted effect of over 55% in size
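ATXN2-luciferase reporter cells (luciferase flanked by upstream and downstream ATXN2 gene portions) were treated 24 h at 37 °C with compounds at up to 57 uM. SteadyGlo luminescence gave expression; GF-AFC fluorescence gave viability.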
HepG2 viability = HepG2 cytotoxicity, counter-screen for TGF-b inhibitors. HepG2 CAGA-GFP viability, ATP luminescence, 18 h. Potency, µM (doses to about 46.1 µM), without a hit: at the top dose activity change, negative = cytotoxicity, most hits filed as cytotoxic. 0.76% of 410,000 active
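CellTiter-Glo luminescence gave cytotoxicity after 18 hours at 37 degrees C. The cells were HepG2 CAGA-GFP in 1% FBS DMEM, stimulated with 500 pg/mL TGF-beta after compound addition. %Activity was normalised to no-cell wells (complete cell-killing) and DMSO (no toxicity), and curves were fitted and classified.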
An asterisk follows results filed as active; i = inactive; ? = inconclusive; . = no result shown; [ ] = another dose, or the depositor's remark. Calls follow the shape of the dose curve; as a rule, active = well fitted curve in the direction sought with a large enough effect; inconclusive = small, poorly fitted or top-dose-only effect, or another doubt; inactive = no such curve, though single readings can be large; an effect the other way counts as inactive or inconclusive. Potency is read from the fitted curve at half-maximal effect.

SMILES	DT40 TDP1 no CPT	TGFb inhibitor	TDP1 cell CPT	ATXN viability	ATXN2 expr inh	HepG2 viability
CCOc1ccc(NC(=O)Nc2cc(-c3ccccc3)sc2C(=O)OC)cc1	?	-13.8%	?	i	-17.1%	-0.1%
Cc1ccc(S(=O)(=O)c2cn(Cc3ccccc3)c3cc(N4CCCC4)c(F)cc3c2=O)cc1	5.8µM*	9.8%	5.8µM*	.	.	12.3%
CCCc1cc(=O)oc2cc(C)cc(OC(C)C(=O)NCC(O)c3ccccc3)c12 (centres undefined)	-19.8%	5.3%	?	i	3.3%	-7.7%
O=C(/C=C/c1ccccc1Cl)NCc1ccco1	?	?	-12.1%	i	61.9%	-11.6%
CC(C)OCCCNC(=O)c1cccc2c1C(=O)c1ccc(Cl)cc1S2(=O)=O	-28.0%	-32.3%	-27.1%	?	-20.8%	2.0%
CC1CCCCN1c1cc2c(cc1F)c(=O)c(S(=O)(=O)c1ccccc1)cn2Cc1ccccc1 (centres undefined)	8.2µM*	-15.8%	8.2µM*	.	.	-6.6%
COc1ccccc1-n1c(C)cc(/C=C2\C(=N)N3N=C(CC(=O)N4CCOCC4)SC3=NC2=O)c1C	?	9.5%	18.4µM*	i	.	-16.0%
COc1ccc(NS(=O)(=O)c2cc(Br)cc3c2N(C(=O)C2CC2)CC3)cc1OC	2.06µM*	2.2%	2.31µM*	i	-3.6%	-12.2%
CCCCCCCCN1C(=O)[C@H](CC(=O)N2CCN(C(=O)OCC)CC2)C[C@@]2(C(=O)OC)CC(C)(C)CC=C12	13µM*	.	13µM*	.	.	.
CCn1cc(S(=O)(=O)c2ccc(C)cc2C)c(=O)c2cc(F)c(N3CCCCC3)cc21	23.1µM*	?	?	.	.	-25.7%
COC(=O)/C=C1\S/C(=N\N=C\CC(=O)OC)NC1=O	5.17µM*	6.8%	3.66µM*	?	-7.6%	9.3%
CC1CCCCN1S(=O)(=O)c1ccc(N(C(=O)c2cnccn2)C(C(=O)NC2CCCCC2)c2cccs2)cc1 (centres undefined)	?	?	?	i	0.3%	-28.8%
Cc1ccc2nc(N(CCCN(C)C)C(=O)c3sc4ccccc4c3Cl)sc2c1	25.9µM*	?	16.4µM*	?	?	-66.5%
Cc1sc2nc(COC(=O)c3c(F)cccc3F)[nH]c(=O)c2c1C	?	0.0%	-8.3%	i	-8.8%	0.0%
COc1ccc(C=O)cc1COc1ccc2c(c1)OCO2	4.61µM*	4.7%	3.66µM*	i	73.7%	-3.2%
O=[N+]([O-])c1cc(C(F)(F)F)ccc1N1CCN(S(=O)(=O)c2ccc3c(c2)CCCC3)CC1	?	?	?	?	-24.0%	3.5%
O=C(c1cc(C2CC2)nn1-c1ccccc1)N1CCN(c2ccc(O)cc2)CC1	?	-0.1%	?	i	-12.1%	-5.9%
C/C(=N\NC(=O)C1=NNC(=O)C1C)c1cccs1 (centres undefined)	?	-2.4%	-12.3%	.	24.4%	-61.2%
CCC1CN(S(=O)(=O)c2cc(-c3cc(C)no3)ccc2OC)c2cc(Cl)ccc2O1 (centres undefined)	?	-6.4%	?	.	.	-6.9%
C#CCN1C(=O)C(O)(CC(=O)c2ccc(OC)c(OC)c2)c2cc(Br)ccc21 (centres undefined)	6.51µM*	?	4.61µM*	.	.	-35.1%
Cc1ccc2oc(-c3cccc(NC(=O)Cc4ccc(Cl)cc4)c3)nc2c1	-6.0%	-4.1%	-1.5%	?	3.7%	-3.8%
CCc1c(C)nc(N2CCN(c3ccc(OC)cc3)CC2)[nH]c1=O	20.6µM*	6.7%	?	i	.	12.3%
Cc1ccc2c(c1)c(N=NC(N)=S)c(O)n2Cc1ccccc1	3.26µM*	4.6%	4.11µM*	?	-25.9%	-19.8%
COc1cc(CCC(=O)Nc2cc(C)cc(C)c2)cc(OC)c1OC	16.4µM*	-4.3%	-24.8%	i	-23.4%	-3.6%
Cc1ccc(CCNC(=O)c2coc3nc4ccccc4nc23)cc1	29.1µM*	-4.4%	?	i	-1.7%	-1.8%
SMILES	DT40 TDP1 no CPT	TGFb inhibitor	TDP1 cell CPT	ATXN viability	ATXN2 expr inh	HepG2 viability
CC(C)(C)c1ccc(/C=C/C(=O)Nc2ccc(S(N)(=O)=O)cc2)cc1	8.2µM*	?	6.51µM*	i	?	-105.4%
CCOC(=O)C1=C(N)Oc2ccc(Br)cc2C1C(C#N)C(=O)OCC (centres undefined)	2.8%	.	-4.9%	.	?	.
OC[C@@H]1CN(Cc2ccco2)C[C@H](n2cnc3c(Nc4ccccc4)ncnc32)O1	-20.6%	9.3%	?	i	11.2%	-1.9%
CCCCN1C(=O)C(O)(CC(=O)c2ccc(CC)cc2)c2cc(Br)ccc21 (centres undefined)	18.4µM*	?	?	.	.	-107.9%
Cc1ccc(NCC(=O)N/N=C\c2cccc(O)c2)cc1	-2.0%	-11.4%	-17.0%	i	3.1%	-7.9%
COc1ccc(/C=N/Nc2cc(C)nc3ccc(Br)cc23)cc1	8.2µM*	11.2µM*	?	?	?	6.31µM*
CCCCCCCCNC(=O)C(CCC(=O)OCc1ccccc1)NC(C)=O (centres undefined)	-20.1%	?	-22.9%	i	-9.5%	-30.0%
CCOc1ccc(Cl)cc1S(=O)(=O)n1nnc2ccccc21	?	?	16.4µM*	i	-21.9%	7.0%
N#CC1(C#N)[C@@H](C(=O)C23CC4CC(CC(C4)C2)C3)C12CCOCC2	-20.6%	?	-27.7%	i	-1.5%	11.2%
CC(=O)N1CCC2(CC1)CN(c1ccncc1)C2	-7.6%	.	2.1%	.	.	.
COc1ccc(CN2CCN(c3ccc(F)cc3)CC2)c(OC)c1OC	?	9.6%	?	i	-21.7%	18.8%
O=C(NCC1CCCO1)C(c1cccs1)N(Cc1cccs1)C(=O)Cn1nnc(-c2cccs2)n1 (centres undefined)	18.4µM*	0.6%	16.4µM*	i	3.1%	1.0%
COc1ccc(CN2CCCC(Cn3cc(C(=O)N4CCCC4)nn3)C2)c(O)c1 (centres undefined)	-5.8%	.	1.1%	i	.	.
CCOC(=O)C1=CN(Cc2ccco2)S(=O)(=O)NC1c1ccc(F)c(Cl)c1 (centres undefined)	-9.0%	-19.0%	-27.9%	i	-4.3%	-5.4%
